# Bioassay records from PubChem.
# Sa helicase inh: S. aureus DNA helicase inhibition; 0.05% of 120,000 active; inhibition, % (test concentration not listed); purified S. aureus helicase, fluorescence unwinding assay; in the data active = inhibition above about 25%, passing the limit was not always enough;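 also: 0% = mean of negative control wells and 100% = mean of positive control wells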
# Sa growth inh: S. aureus growth inhibition; S. aureus RN4220 growth, OD600, 20 h, 42 °C; active compounds read low; 0.53% of 170,000 active; AID 720641; relative growth, % (no concentration beside the values);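 active = relative growth at most 50% at the other temperature and 20+ points below 30 °C, or under 10% at both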
# The depositor's hits bear a star; . = no result given; ! = a repeat was not active. Only a selection was taken, and hits are over-represented in it overall.
SMILES,Sa helicase inh,Sa growth inh
N/C(Cn1ccccc1=O)=N\O,-14.0,82.1
Cc1nnc(NC(=O)c2ccc(S(=O)(=O)N(CC(C)C)CC(C)C)cc2)o1,4.0,0.2*
C=CCN(CC=C)C(=O)CSc1nc(-c2ccccc2)cn1N,10.0,96.4
C(=NCC1CCC(CN=Cc2ccco2)CC1)c1ccco1 (configuration not stated),.,108.0
C/C(N)=C(/C#N)C(=O)COc1ccc(C#N)cc1,-13.0,87.3
CCOC(=O)c1cccc2c1-c1ccccc1C2=O,.,81.8
CCC(C(=O)Nc1ccccc1OC)n1c(SCc2cccc(F)c2)nc2ccncc21 (configuration not stated),8.0,121.7
Cc1ccc2c(c1)N(CCO)/C(=C/c1sc3ccccc3[n+]1C)S2,19.0,-1.4*
CSc1nnc(-c2ccc(C(C)(C)C)cc2)n1Cc1ccco1,.,85.5
COc1ccc(CNC(=O)Cn2cnc3ccccc32)cc1OC,41.0*,82.3
Cc1ccc(CSc2nc(-c3cccs3)ccc2C#N)cc1,.,98.9
CCOc1ccc(C(=O)NCC(=O)NC2CCN(Cc3ccccc3)CC2)cc1,-6.0,86.6
CCCn1c(NC(=O)C2CCCC2)nc2ccccc21,-4.0,-0.9*
COc1c(I)cc(Cl)c2cccnc12,.,87.7
c1cncc(-c2nc(Nc3ccc4c(c3)OCO4)c3ccccc3n2)c1,1.0,46.5
CN(C)c1ccc(C(c2cc3c(cc2O)OCO3)N2CCCCC2)cc1 (configuration not stated),6.0,0.9*
Cc1ccc(Cn2c(C(C)O)nc3ccccc32)cc1 (configuration not stated),20.0,.
COC(=O)c1cc(CSc2nc3ccccc3n2CCC#N)oc1C,1.0,101.0
C=CCNC(=O)CSc1ccc(C)cc1,-5.0,117.4
FC(F)(F)c1ccc2sc(=S)[nH]c2c1,10.0,-0.8*
CC(C)[C@H](NC(=O)COc1ccc(C#N)cc1)c1nc2ccccc2[nH]1,-18.0,97.7
CCOC(=O)c1cccc2c1-c1ccccc1/C2=N/O,4.0,44.3*
CCN1/C(=C\C=C2\C(=O)N(C)C(=S)N2C)Sc2ccccc21,-3.0,80.5
O=C1c2ccccc2-c2nc3ccccc3nc21,42.0,5.6*
CC1(C)SC(CNC(=O)Cc2ccccc2)NC1C(=O)O (configuration not stated),.,103.3
SMILES,Sa helicase inh,Sa growth inh
CCc1ccc(NC(=O)Cn2nc(CC)n3c(cc4sccc43)c2=O)cc1,-2.0,110.4
CC(C)=NNc1nc(Cl)c(C#N)c(Cl)c1Cl,.,6.4*
COc1ccccc1-n1c(-c2cccs2)nn(CN2CCCC(O)C2)c1=S (configuration not stated),-1.0,80.1
O=C(OCC(=O)N1CCN(C(=O)c2ccco2)CC1)c1ccc2c(=O)n3c(nc2c1)CCC3,-11.0,103.7
CCOc1ccccc1Nc1nc2ccccc2s1,-14.0,85.4
Cc1nn(-c2nc3ccccc3[nH]2)c(N)c1-c1ccccc1,-13.0,85.3
S=c1[nH]c2c(Cl)cc(Cl)cc2o1,-4.0,3.3*
O=C(NC(=S)Nc1ccc(-c2nc3ccccc3o2)cc1)c1cc2ccccc2o1,3.0,95.6
O=c1cc[nH]cc1-c1ccc(Cl)cc1,9.0,-0.8*
O=C(Nc1c(C(=O)N2CCCC2)oc2ccccc12)C1CCCCC1,6.0,82.7
O=C(/C=C\c1ccc(-c2ccc(F)cc2)o1)Nc1ccc(N2CCOCC2)cc1,-15.0,115.3
O=C(Cc1ccccc1F)N1CCC(c2nc3c(nnn3Cc3ccc(F)cc3)c(=O)[nH]2)CC1,.,67.8
O=C(Nc1cccc(-c2nc3ccccc3[nH]2)c1)c1cccc(N2C(=O)CCC2=O)c1,6.0,96.6
Cc1cc2nc(CSc3ccccc3NC(=O)CC(C)C)cc(=O)n2o1,8.0,105.8
CC(C)CCSc1nc2ccccc2n1CC(N)=O,10.0,94.2
N[C@@H](C(=O)N[C@@H]1C(=O)N2C(C(=O)O)=C(Cl)CS[C@H]12)c1ccccc1,.,-0.9*
CN(C)/C=C/C(=O)c1ccccc1,10.0,84.3
COc1cccc(NC(=O)Cn2sc3ccccc3c2=O)c1,12.0,-0.2*
CC1(C)S[C@@H]2C(N3C(=O)[C@@H](c4ccccc4)NC3(C)C)C(=O)N2[C@H]1C(=O)O (some centres not stated),.,-0.3*
Cc1ccc(Nc2nc(CN(C)CCCc3[nH]nc(N)c3C#N)cs2)cc1,-11.0,-1.1*
S=c1nc(-c2cccs2)[nH][nH]1,-13.0,47.1
C/C(=N\O)c1cc(-c2ccccc2)no1,.,-0.7*
C[C@H](NC(N)=O)C(=O)NC1CCCc2ccccc21 (some centres not stated),-11.0,72.8
O=C(Nc1cccc2cnccc12)c1cc(Cl)cc(Cl)c1,-13.0,133.5
Cc1sc2nc(CC#N)[nH]c(=O)c2c1C,-42.0,91.5
SMILES,Sa helicase inh,Sa growth inh
Cc1onc(-c2ccccc2Cl)c1C(=O)NC1=NCCS1,9.0,110.5
O=C1C(Sc2ncn[nH]2)=C/C(=N/S(=O)(=O)c2ccc(Cl)cc2)c2ccccc21,24.0,1.2*
CCSc1ncc(Cl)c(C(=O)N(Cc2ccccc2)Cc2ccco2)n1,.,94.5
O=C1CCN(C(=O)c2ccc(-c3cccc(C(F)(F)F)c3)o2)CC1,0.0,98.5
O=S(=O)(c1ccc2c(c1)CCCN2)N1CCCCC1,-12.0,100.6
COc1cc(C)c(Cc2cnc(N)nc2N)cc1OC,.,-0.2*
C=CC1=C(C(=O)O)N2C(=O)[C@@H](NC(=O)C(=NOCC(=O)O)c3csc(N)n3)[C@H]2SC1,.,-0.2*
CN(C)CCc1cc2c(c3c1ccc1ccccc13)OCO2,45.0*,109.5
CCN1CCN(C(=O)NC(C(=O)N[C@@H]2C(=O)N3[C@@H]2SC(C)(C)[C@@H]3C(=O)O)c2ccccc2)C(=O)C1=O (some centres not stated),.,-0.3*
O=C1C=CC(=O)N1CC1CCCO1 (configuration not stated),-3.0,103.4
O=C(Nc1nccs1)c1cc2c(cc1Cl)N1CCCCCC1=NS2(=O)=O,-4.0,85.0
Cc1n[nH]c(=O)n1Cn1c(C)n[nH]c1=O,12.0,85.9
CCCCNC(=O)c1ccc(N2CCCC2)c(NS(=O)(=O)c2ccc(C)cc2)c1,10.0,95.8
Cc1ccc(-c2cc(C(F)F)nc(S(C)(=O)=O)n2)cc1,3.0,35.8*
C1CCCCCC2(CCCCC1)OCC(CN1CCCCC1)O2 (configuration not stated),6.0,105.6
O=c1ccc(-c2ccc(Cl)cc2)n[nH]1,-35.0,92.8
O=C(Nc1cccc(C(F)(F)F)c1)Nc1ccc2snnc2c1,.,9.9*
Cc1ccc(O)cc1,.,90.5
CC1c2cccc(O)c2CC2=C(O)C3(O)C(O)=C(C(N)=O)C(=O)C(N(C)C)C3C(O)C21 (configuration not stated),11.0,10.8
Cc1occc1-c1nnc(SCC(=O)NCC(=O)Nc2ccc(F)cc2)n1Cc1ccccc1,-8.0,93.0
CN1/C(=C\C(=O)CN2C(=O)NC3(CCCCC3)C2=O)C(C)(C)c2ccccc21,-2.0,88.9
COc1cccc(Cn2nnc3c(=O)[nH]c(C4CCN(C(=O)c5ccccc5Cl)CC4)nc32)c1,.,0.4*
O=C(/C=C(\O)c1ccccc1)C(=O)Nc1cccc(F)c1,20.0,-0.6*
O/N=C/c1ccc(Cl)cc1,6.0,95.7
